# The supplement of paper PMC11026393
# Assays:
# Experiment in all cases: difference in mean normalized H2B-mRuby nuclear fluorescence intensity relative to DMSO control (normalized intensity difference (DMSO = 0)); higher = stronger increase in transgene reporter fluorescence
# Settings in all cases: 24 h
# H1299 = test system: H1299
# Procedure, shortened: (§1)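 Cancer cell lines stably expressing lentivirally transduced H2B-mRuby2 (hygromycin-selected) were drug-treated for 24 h with equalized DMSO. Cells were imaged unstained on a Leica DMI8 (excitation 541–551 nm, emission 565–605 nm) with bright-field autofocus. Nuclei were segmented in CellProfiler after illumination correction, using Sauvola adaptive thresholding. The value is the difference in mean per-nucleus normalized H2B-mRuby intensity from DMSO-treated cells, from about 3 repeats of 4 fields each.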
# LN-18 = test system: LN-18
# Procedure, shortened: as §1
# SK-OV-3 = test system: SK-OV-3
# Procedure, shortened: as §1
smiles,measurement,setting,value
Cn1ncnc1[C@H]1c2n[nH]c(=O)c3cc(F)cc(c23)N[C@@H]1c1ccc(F)cc1 (concentration unit: uM),difference,H1299; concentration: 1,0.0403
same,difference,H1299; concentration: 2.5,-0.0275
same,difference,H1299; concentration: 5,0.00616
same,difference,H1299; concentration: 10,0.00511
same,difference,H1299; concentration: 25,0.0863
O=C(/C=C/c1cccc(S(=O)(=O)Nc2ccccc2)c1)NO (concentration unit: uM),difference,H1299; concentration: 0.25,0.186
same,difference,H1299; concentration: 0.5,0.231
same,difference,H1299; concentration: 1,0.491
same,difference,H1299; concentration: 2.5,0.854
same,difference,H1299; concentration: 5,1.19
COC(=O)c1ccc([C@H]2c3[nH]c4ccccc4c3C[C@H](C(=O)OC)N2C(=O)CCl)cc1 (concentration unit: nM),difference,H1299; concentration: 25,0.0419
same,difference,H1299; concentration: 100,0.0844
same,difference,H1299; concentration: 250,0.00407
same,difference,H1299; concentration: 500,0.231
same,difference,H1299; concentration: 1000,0.121
COc1cc([C@@H]2c3cc4c(cc3[C@@H](O[C@@H]3O[C@@H]5CO[C@@H](C)O[C@H]5[C@H](O)[C@H]3O)[C@H]3COC(=O)[C@H]23)OCO4)cc(OC)c1O (concentration unit: uM),difference,LN-18; concentration: 1,0.0338
same,difference,LN-18; concentration: 2.5,0.04
same,difference,LN-18; concentration: 5,0.0489
same,difference,LN-18; concentration: 10,0.0688
same,difference,LN-18; concentration: 20,0.0487
same,difference,SK-OV-3; concentration: 1,0.0528
same,difference,SK-OV-3; concentration: 2.5,0.00327
same,difference,SK-OV-3; concentration: 5,0.00917
same,difference,SK-OV-3; concentration: 10,0.159
same,difference,SK-OV-3; concentration: 20,0.266
CNC(=O)c1ccccc1Sc1ccc2c(/C=C/c3ccccn3)n[nH]c2c1 (concentration unit: uM),difference,H1299; concentration: 1,-0.0324
same,difference,H1299; concentration: 2.5,0.0393
same,difference,H1299; concentration: 5,0.159
same,difference,H1299; concentration: 10,0.14
same,difference,H1299; concentration: 20,0.156
CC(=O)c1c(C)c2cnc(Nc3ccc(N4CCNCC4)cn3)nc2n(C2CCCC2)c1=O (concentration unit: uM),difference,H1299; concentration: 0.1,-0.156
same,difference,H1299; concentration: 0.5,-0.266
same,difference,H1299; concentration: 1,-0.19
same,difference,H1299; concentration: 5,-0.0957
same,difference,H1299; concentration: 10,-0.0594
Cc1[nH]c2ccccc2c1CCNCc1ccc(/C=C/C(=O)NO)cc1 (concentration unit: nM),difference,H1299; concentration: 10,0.43
same,difference,H1299; concentration: 25,0.738
same,difference,H1299; concentration: 50,0.733
same,difference,H1299; concentration: 100,0.864
same,difference,H1299; concentration: 250,0.886
same,difference,H1299; concentration: 500,0.923
same,difference,LN-18; concentration: 10,0.22
same,difference,LN-18; concentration: 50,0.459
same,difference,LN-18; concentration: 100,0.491
same,difference,LN-18; concentration: 250,0.528
same,difference,LN-18; concentration: 500,0.494
same,difference,SK-OV-3; concentration: 10,0.269
same,difference,SK-OV-3; concentration: 50,1.12
same,difference,SK-OV-3; concentration: 100,1.16
same,difference,SK-OV-3; concentration: 250,1.1
same,difference,SK-OV-3; concentration: 500,1.13
COc1cc2nccc(Oc3ccc(NC(=O)C4(C(=O)Nc5ccc(F)cc5)CC4)cc3)c2cc1OC (concentration unit: uM),difference,H1299; concentration: 0.5,0.0394
same,difference,H1299; concentration: 1,-0.122
same,difference,H1299; concentration: 2.5,-0.0701
same,difference,H1299; concentration: 5,0.0398
same,difference,H1299; concentration: 10,0.0491
Nc1ncn([C@@H]2O[C@H](CO)[C@@H](O)[C@H]2O)c(=O)n1 (concentration unit: uM),difference,LN-18; concentration: 1,0.03
same,difference,LN-18; concentration: 2.5,0.0353
same,difference,LN-18; concentration: 5,0.0211
same,difference,LN-18; concentration: 10,0.0474
same,difference,LN-18; concentration: 20,0.00195
same,difference,SK-OV-3; concentration: 1,0.0139
same,difference,SK-OV-3; concentration: 2.5,-0.0364
same,difference,SK-OV-3; concentration: 5,0.0517
same,difference,SK-OV-3; concentration: 10,0.126
same,difference,SK-OV-3; concentration: 20,0.105
COc1cc2ncnc(Nc3ccc(F)c(Cl)c3)c2cc1OCCCN1CCOCC1 (concentration unit: uM),difference,LN-18; concentration: 1,0.099
same,difference,LN-18; concentration: 2.5,0.00859
same,difference,LN-18; concentration: 5,0.0147
same,difference,LN-18; concentration: 10,0.0212
same,difference,LN-18; concentration: 20,0.00315
same,difference,SK-OV-3; concentration: 1,0.00612
same,difference,SK-OV-3; concentration: 2.5,-0.00968
same,difference,SK-OV-3; concentration: 5,0.0329
same,difference,SK-OV-3; concentration: 10,0.0831
same,difference,SK-OV-3; concentration: 20,0.0836
Cc1nc(Nc2ncc(C(=O)Nc3c(C)cccc3Cl)s2)cc(N2CCN(CCO)CC2)n1 (concentration unit: nM),difference,H1299; concentration: 25,-0.00395
same,difference,H1299; concentration: 100,0.0114
same,difference,H1299; concentration: 250,0.0693
same,difference,H1299; concentration: 1000,0.167
same,difference,H1299; concentration: 2500,0.163
same,difference,LN-18; concentration: 25,0.0292
same,difference,LN-18; concentration: 100,0.0217
same,difference,LN-18; concentration: 250,0.0754
same,difference,LN-18; concentration: 1000,0.0482
same,difference,LN-18; concentration: 2500,-0.0509
same,difference,SK-OV-3; concentration: 25,0.111
same,difference,SK-OV-3; concentration: 100,0.606
same,difference,SK-OV-3; concentration: 250,0.528
same,difference,SK-OV-3; concentration: 1000,0.636
same,difference,SK-OV-3; concentration: 2500,0.551
CC(=O)O[C@H]1C(=O)[C@@]2(C)[C@H]([C@H](OC(=O)c3ccccc3)[C@]3(O)C[C@H](OC(=O)[C@H](O)[C@@H](NC(=O)c4ccccc4)c4ccccc4)C(C)=C1C3(C)C)[C@]1(OC(C)=O)CO[C@@H]1C[C@@H]2O (concentration unit: nM),difference,H1299; concentration: 10,-0.0339
same,difference,H1299; concentration: 25,-0.0112
same,difference,H1299; concentration: 50,0.134
same,difference,H1299; concentration: 100,0.374
same,difference,H1299; concentration: 1000,0.566
O=C(c1cc(Cc2n[nH]c(=O)c3ccccc23)ccc1F)N1CCN(C(=O)C2CC2)CC1 (concentration unit: uM),difference,H1299; concentration: 1,-0.0151
same,difference,H1299; concentration: 2.5,-0.0147
same,difference,H1299; concentration: 5,0.0174
same,difference,H1299; concentration: 10,0.0357
same,difference,H1299; concentration: 25,0.0633
COc1cccc2c1C(=O)c1c(O)c3c(c(O)c1C2=O)C[C@@](O)(C(=O)CO)C[C@@H]3O[C@H]1C[C@H](N)[C@H](O)[C@H](C)O1 (concentration unit: nM),difference,LN-18; concentration: 25,-0.017
same,difference,LN-18; concentration: 100,-0.0175
same,difference,LN-18; concentration: 250,0.0434
same,difference,LN-18; concentration: 1000,0.361
same,difference,LN-18; concentration: 2500,0.899
same,difference,SK-OV-3; concentration: 25,-0.00185
same,difference,SK-OV-3; concentration: 100,0.13
same,difference,SK-OV-3; concentration: 250,0.133
same,difference,SK-OV-3; concentration: 1000,0.252
same,difference,SK-OV-3; concentration: 2500,0.93
N#CC[C@H](C1CCCC1)n1cc(-c2ncnc3[nH]ccc23)cn1 (concentration unit: uM),difference,H1299; concentration: 1,0.0876
same,difference,H1299; concentration: 2.5,-0.0462
same,difference,H1299; concentration: 5,-0.0185
same,difference,H1299; concentration: 10,-0.0963
same,difference,H1299; concentration: 25,0.115
CNC(=O)c1cc(Oc2ccc(NC(=O)Nc3ccc(Cl)c(C(F)(F)F)c3)cc2)ccn1 (concentration unit: uM),difference,H1299; concentration: 1,0.0342
same,difference,H1299; concentration: 2.5,-0.0184
same,difference,H1299; concentration: 5,-0.0837
same,difference,H1299; concentration: 10,-0.0051
same,difference,H1299; concentration: 25,-0.155
CO[C@H]1C[C@@H]2CC[C@@H](C)[C@@](O)(O2)C(=O)C(=O)N2CCCC[C@H]2C(=O)O[C@H]([C@H](C)C[C@@H]2CC[C@@H](O)[C@H](OC)C2)CC(=O)[C@H](C)/C=C(\C)[C@@H](O)[C@@H](OC)C(=O)[C@H](C)C[C@H](C)/C=C/C=C/C=C/1C (concentration unit: nM),difference,H1299; concentration: 2.5,-0.0109
same,difference,H1299; concentration: 10,0.177
same,difference,H1299; concentration: 25,0.0761
same,difference,H1299; concentration: 50,0.0674
same,difference,H1299; concentration: 250,0.0406
